From ChEMBL document CHEMBL3988442, “University of Dundee, Small-Polar-MMV Screening Library” (2021)
For some assays here: Measured potencies and affinities stand elsewhere.

Legend:
Set-up in all cases: scale not given: direction of the effect not stated beside the values
[1] = biological target: Protein translocase subunit SecA (Escherichia coli (strain K12)) (UniProt P10408); assay: Assay to Identify E. coli SecA ATPase Inhibitors; format: functional; settings: 30 µM
[2] = biological target: T1, Ubiquitin-activating enzyme e1, putative (Leishmania donovani (strain BPK282A1)) (UniProt E9BSI1); assay: Leishmania donovani Ubiquitin Activating Enzyme (LdE1); format: functional; settings: 30 µM
T1 sequence (whole entry): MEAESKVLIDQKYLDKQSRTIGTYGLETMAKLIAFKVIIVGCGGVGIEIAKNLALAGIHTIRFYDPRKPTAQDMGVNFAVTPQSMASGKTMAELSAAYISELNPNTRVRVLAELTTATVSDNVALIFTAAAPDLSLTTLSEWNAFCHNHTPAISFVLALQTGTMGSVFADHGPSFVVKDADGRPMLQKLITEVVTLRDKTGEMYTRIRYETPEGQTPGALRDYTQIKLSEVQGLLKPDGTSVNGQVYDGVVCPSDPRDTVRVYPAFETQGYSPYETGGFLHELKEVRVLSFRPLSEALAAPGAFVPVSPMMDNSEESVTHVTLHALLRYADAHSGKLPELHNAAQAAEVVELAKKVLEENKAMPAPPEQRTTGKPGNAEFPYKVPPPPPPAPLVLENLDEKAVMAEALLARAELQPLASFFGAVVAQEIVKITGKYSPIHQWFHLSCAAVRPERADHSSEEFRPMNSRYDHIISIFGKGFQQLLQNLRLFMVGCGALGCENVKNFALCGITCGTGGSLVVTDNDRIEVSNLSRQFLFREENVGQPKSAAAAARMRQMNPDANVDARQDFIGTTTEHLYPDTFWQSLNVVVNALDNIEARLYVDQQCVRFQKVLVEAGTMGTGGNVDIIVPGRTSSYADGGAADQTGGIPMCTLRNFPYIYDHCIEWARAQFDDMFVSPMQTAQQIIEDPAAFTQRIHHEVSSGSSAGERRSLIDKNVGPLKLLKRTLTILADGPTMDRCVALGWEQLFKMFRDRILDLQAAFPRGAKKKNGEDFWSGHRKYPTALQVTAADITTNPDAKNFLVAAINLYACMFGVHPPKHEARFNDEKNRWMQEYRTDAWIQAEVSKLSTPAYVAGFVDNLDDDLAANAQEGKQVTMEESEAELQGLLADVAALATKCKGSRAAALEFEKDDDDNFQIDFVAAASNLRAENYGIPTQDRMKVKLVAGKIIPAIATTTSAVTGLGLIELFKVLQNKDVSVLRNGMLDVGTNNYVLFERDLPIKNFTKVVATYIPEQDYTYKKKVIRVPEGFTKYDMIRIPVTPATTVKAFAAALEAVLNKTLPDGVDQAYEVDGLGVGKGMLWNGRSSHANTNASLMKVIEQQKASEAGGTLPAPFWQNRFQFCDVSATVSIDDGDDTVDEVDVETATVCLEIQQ

[3] = biological target: Sialic acid-binding Ig-like lectin 9 (Homo sapiens) (UniProt Q9Y336); assay: Hs-Siglec9 ALPHAscreen SOP 20170721; settings: 10 µM
Trypanosoma cruzi = assay: Trypanosoma cruzi phosphomannomutase and mannose-1-phosphate guanylyltransferase assay; format: functional; settings: 10 µM
[4] = biological target: T2, Arginase-2, mitochondrial (Homo sapiens) (UniProt P78540); assay: in vitro enzyme assay to detect the production of urea directly proportional to the activity of Arginase II; format: functional; settings: 33.3 µM; further: in the data most compounds retested in dose-response had high values
T2 sequence (whole entry): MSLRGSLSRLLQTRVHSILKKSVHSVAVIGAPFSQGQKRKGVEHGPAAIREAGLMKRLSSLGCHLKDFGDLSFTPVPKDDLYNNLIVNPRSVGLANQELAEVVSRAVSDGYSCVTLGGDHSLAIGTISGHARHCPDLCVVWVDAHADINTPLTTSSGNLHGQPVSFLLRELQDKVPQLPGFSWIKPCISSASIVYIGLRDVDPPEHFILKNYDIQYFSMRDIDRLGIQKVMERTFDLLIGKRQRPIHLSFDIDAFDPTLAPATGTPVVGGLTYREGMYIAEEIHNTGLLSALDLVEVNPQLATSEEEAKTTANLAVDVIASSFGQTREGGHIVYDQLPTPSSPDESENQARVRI

[5] = biological target: T3, Proteasome subunit beta (Trypanosoma cruzi) (UniProt O96673); assay: Trypanosoma cruzi proteasome chymotrypsin-like activity (TcProtChymo) assay.; further: in the data most compounds retested in dose-response had high values; format: functional; settings: 9.37 µM
T3 sequence (whole entry): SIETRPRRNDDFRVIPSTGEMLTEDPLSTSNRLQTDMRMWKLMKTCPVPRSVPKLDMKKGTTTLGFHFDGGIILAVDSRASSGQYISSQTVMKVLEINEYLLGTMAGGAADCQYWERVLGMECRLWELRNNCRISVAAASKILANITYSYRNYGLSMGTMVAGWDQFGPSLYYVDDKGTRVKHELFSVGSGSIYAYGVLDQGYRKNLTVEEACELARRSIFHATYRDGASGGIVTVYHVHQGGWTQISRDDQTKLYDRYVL

Homo sapiens = species: Homo sapiens; assay: To identify inhibition of the IFN signalling (Jak-Stat) pathway via expression of an eGFP reporter gene under the control of an IFN-stimulated response element (ISRE) containing MxA promoter.; format: functional; settings: 30 µM
[6] = biological target: T4, Tyrosyl-tRNA synthetase, putative (Trypanosoma cruzi (strain CL Brener)) (UniProt Q4DSP6); assay: Trypanosoma cruzi tyrosyl tRNA synthetase (TcYRS) _High Tyrosine SOP; format: functional; settings: 30 µM; further: in the data most compounds retested in dose-response had high values
T4 sequence (whole entry): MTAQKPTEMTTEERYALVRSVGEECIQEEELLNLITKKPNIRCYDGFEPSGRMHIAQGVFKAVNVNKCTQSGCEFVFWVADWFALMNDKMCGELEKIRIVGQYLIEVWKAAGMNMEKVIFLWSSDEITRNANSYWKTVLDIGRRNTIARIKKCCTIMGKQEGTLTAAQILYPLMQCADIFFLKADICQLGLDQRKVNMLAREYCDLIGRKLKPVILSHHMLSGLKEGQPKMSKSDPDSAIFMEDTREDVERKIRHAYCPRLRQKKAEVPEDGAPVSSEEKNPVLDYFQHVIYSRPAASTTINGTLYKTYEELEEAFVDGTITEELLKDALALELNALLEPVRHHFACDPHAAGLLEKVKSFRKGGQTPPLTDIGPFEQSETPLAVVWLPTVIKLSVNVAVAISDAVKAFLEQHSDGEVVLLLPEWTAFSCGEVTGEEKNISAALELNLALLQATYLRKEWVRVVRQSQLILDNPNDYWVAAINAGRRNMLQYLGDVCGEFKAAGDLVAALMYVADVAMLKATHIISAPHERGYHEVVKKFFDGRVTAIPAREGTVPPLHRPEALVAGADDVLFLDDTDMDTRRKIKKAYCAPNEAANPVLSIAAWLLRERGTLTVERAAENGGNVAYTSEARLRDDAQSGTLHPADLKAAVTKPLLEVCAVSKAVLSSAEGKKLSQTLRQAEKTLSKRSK

[7] = biological target: T4, Tyrosyl-tRNA synthetase, putative (Trypanosoma cruzi (strain CL Brener)); assay: Trypanosoma cruzi tyrosyl tRNA synthetase (TcYRS) SOP; format: functional; settings: 30 µM
[8] = biological target: Chromo domain-containing protein 1 (Saccharomyces cerevisiae (strain ATCC 204508 / S288c) (Baker's yeast)) (UniProt P32657); assay: ScCHD-1 Enzyme Inhibition Assay; format: functional; settings: 30 µM; further: in the data most compounds retested in dose-response had high values
Chromo domain-containing protein 1 (Saccharomyces cerevisiae (strain ATCC 204508 / S288c) (Baker's yeast)), sequence (P32657 whole entry, the tested form may be a part): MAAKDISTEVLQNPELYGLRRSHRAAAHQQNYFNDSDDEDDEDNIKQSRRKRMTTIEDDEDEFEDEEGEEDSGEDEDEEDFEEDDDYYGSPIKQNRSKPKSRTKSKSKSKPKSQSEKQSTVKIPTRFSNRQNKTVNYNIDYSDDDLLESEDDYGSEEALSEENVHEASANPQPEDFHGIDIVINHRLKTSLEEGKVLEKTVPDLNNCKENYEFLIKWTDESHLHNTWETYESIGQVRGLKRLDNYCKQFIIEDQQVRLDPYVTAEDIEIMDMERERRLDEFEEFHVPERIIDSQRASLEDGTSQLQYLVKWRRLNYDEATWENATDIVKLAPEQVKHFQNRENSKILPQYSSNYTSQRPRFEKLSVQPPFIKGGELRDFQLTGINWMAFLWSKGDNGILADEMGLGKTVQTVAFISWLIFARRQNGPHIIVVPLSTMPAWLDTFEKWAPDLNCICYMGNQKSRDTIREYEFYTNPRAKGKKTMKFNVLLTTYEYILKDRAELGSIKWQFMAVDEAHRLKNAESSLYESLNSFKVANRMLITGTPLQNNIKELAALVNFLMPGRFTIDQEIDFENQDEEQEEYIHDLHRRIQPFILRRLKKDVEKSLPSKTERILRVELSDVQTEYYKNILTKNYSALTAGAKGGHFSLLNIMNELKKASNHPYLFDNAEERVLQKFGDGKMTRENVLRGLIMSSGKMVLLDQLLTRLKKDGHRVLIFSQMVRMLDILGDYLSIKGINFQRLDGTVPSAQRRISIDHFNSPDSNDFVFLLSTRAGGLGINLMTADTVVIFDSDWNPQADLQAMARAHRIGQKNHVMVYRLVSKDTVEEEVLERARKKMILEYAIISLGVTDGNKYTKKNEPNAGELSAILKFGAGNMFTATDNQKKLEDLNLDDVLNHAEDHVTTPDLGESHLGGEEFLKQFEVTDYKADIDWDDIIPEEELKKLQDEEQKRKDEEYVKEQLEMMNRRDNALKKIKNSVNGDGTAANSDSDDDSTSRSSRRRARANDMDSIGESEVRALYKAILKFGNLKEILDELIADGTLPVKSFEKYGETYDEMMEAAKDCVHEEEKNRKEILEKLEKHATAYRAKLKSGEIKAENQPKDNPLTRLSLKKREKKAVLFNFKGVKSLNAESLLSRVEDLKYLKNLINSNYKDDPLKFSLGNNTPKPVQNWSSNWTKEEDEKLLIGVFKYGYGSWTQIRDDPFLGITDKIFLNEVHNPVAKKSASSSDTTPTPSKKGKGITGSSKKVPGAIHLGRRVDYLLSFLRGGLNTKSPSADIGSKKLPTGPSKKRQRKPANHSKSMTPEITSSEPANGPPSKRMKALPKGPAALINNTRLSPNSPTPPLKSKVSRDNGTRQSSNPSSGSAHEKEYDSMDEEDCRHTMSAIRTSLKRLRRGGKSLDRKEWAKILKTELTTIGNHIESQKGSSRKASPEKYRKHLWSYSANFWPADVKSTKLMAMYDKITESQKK

Sialic acid-binding Ig-like lectin 9 (Homo sapiens), sequence (Q9Y336 whole entry): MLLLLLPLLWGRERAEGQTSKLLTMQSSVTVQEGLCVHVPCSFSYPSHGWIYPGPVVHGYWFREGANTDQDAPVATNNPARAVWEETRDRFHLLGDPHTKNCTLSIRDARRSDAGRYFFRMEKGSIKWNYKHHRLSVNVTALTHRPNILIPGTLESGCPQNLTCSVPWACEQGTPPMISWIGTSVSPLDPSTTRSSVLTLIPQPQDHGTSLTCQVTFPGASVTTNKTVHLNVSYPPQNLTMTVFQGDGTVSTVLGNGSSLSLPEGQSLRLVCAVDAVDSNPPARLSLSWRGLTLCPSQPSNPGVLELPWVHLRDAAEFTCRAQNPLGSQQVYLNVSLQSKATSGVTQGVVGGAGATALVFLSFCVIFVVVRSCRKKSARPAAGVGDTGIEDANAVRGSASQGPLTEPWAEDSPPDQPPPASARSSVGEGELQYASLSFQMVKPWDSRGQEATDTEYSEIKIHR
Protein translocase subunit SecA (Escherichia coli (strain K12)), sequence (P10408 whole entry): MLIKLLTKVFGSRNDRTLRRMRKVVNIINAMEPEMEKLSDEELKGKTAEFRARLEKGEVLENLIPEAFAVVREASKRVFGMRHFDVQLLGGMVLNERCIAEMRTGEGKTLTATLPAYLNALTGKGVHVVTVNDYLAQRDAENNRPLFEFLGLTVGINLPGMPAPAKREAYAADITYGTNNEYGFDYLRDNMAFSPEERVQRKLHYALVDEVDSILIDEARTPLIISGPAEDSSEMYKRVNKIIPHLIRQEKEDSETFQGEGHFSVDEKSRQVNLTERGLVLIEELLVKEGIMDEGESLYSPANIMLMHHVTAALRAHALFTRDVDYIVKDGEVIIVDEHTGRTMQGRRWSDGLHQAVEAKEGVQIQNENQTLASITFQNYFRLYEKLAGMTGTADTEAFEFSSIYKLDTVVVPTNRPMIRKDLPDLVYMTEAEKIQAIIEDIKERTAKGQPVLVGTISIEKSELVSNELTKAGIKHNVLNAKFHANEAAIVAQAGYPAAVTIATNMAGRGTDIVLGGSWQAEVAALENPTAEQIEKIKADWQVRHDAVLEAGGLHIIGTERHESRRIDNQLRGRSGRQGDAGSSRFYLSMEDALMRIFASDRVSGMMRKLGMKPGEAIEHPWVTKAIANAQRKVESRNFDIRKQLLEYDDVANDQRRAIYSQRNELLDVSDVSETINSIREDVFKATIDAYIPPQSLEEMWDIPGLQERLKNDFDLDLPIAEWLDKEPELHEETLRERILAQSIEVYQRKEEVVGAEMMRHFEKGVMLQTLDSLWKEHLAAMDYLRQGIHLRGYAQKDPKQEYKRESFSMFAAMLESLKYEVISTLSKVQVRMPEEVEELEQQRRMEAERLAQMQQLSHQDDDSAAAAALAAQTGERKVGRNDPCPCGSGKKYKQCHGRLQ

| Structure (SMILES) | Percent Effect [1] [%] | Percent Effect [2] [%] | Percent Effect [3] [%] | Percent Effect (Trypanosoma cruzi) [%] | Percent Effect [4] [%] | Percent Effect [5] [%] | Percent Effect (Homo sapiens) [%] | Percent Effect [6] [%] | Percent Effect [7] [%] | Percent Effect [8] [%] |
| --- | --- | --- | --- | --- | --- | --- | --- | --- | --- | --- |
| O=C(c1ccc(OCC2CC2)nc1)N1CCCC(n2cncn2)C1 (stereo not given) | -1.42 | 10.3 | -4.65 | -3.1 | 7.79 | 9.13 | 19.1 | 5.26 | 13.2 | -4.21 |
| Cc1ncc(-c2ccnc(N3CCN(C)CC3)n2)c(-c2cccnc2)n1 | -1.44 | 8 | -2.21 | -9.24 | -39.9 | 8.57 | 8.85 | 4.74 | -2.56 | -12.5 |
| Cc1cc(NC(=O)N(CC2CCOC2)C2CC2)no1 (stereo not given) | -2.1 | 13.3 | 6.54 | 1.21 | 2.22 | 6.7 | 21.8 | 5.79 | 12.8 | -7.01 |
| COc1ccc(CN2CCC3(CC(Nc4ccncn4)C3)C2)c(OC)c1 (stereo not given) | -3.35 | 9.33 | 5.58 | -2.76 | -3.54 | 8.21 | 5.35 | 5.29 | 7.5 | -20.7 |
| CN(Cc1ccccc1)C(=O)c1nc(S(C)(=O)=O)n2ccccc12 | -7.02 | -92.3 | -5.33 | 9.67 | -1.23 | 1.96 | 5.84 | 1.44 | 13.2 | -7.37 |
| CCn1c(Cn2cncn2)nnc1C1CCN(Cc2ccc(C)o2)CC1 | -6.62 | 5.41 | 5.22 | 3.78 | 2.45 | 9.07 | 5.52 | 4.79 | 14.6 | -3.96 |
| Cc1nn(C)c(N(C)C)c1CNCCCN(C)S(C)(=O)=O | -1.22 | 12.8 | -8.74 | -3.47 | 5.33 | 10.2 | 4.19 | 2.39 | 18.1 | -3.07 |
| COC(=O)NCc1cc2n(n1)CCCN(C(C)=O)C2 | -9.99 | 5.41 | -0.0271 | -3.98 | -2.45 | 7.19 | -0.185 | 4.79 | 12.2 | -3.29 |
| COc1cc(C)nc(N2CCN(C(=O)COCC(F)(F)F)CC2)n1 | -3.6 | 7.69 | -1.63 | -1.22 | 1.64 | 3.16 | 22.4 | 4.31 | 8.43 | -3.52 |
| O=C(NCc1cc[nH]n1)NCC(O)c1ccc(F)cc1F (stereo not given) | -0.475 | 8 | -0.795 | -4.82 | -0.444 | 7.38 | -4.21 | 5.79 | 10.3 | -7.37 |
| CC(C)n1ccnc1CN1CCCN(C(=O)c2cc(Cl)c[nH]2)CC1 | -0.854 | 10.3 | -9.31 | -3.1 | 11.5 | 16.1 | 10.8 | 6.22 | 18.1 | -3.25 |
| CC(C)c1cc(N2CCC(N)CC2)n2nccc2n1 | -7.82 | 5.41 | 8.57 | 11 | -3.15 | 20.6 | 11.5 | 3.72 | 17.1 | -1.59 |
| COc1ccc(CNC(=O)N2CCC(Cc3cnn(C)c3)C2)cc1C (stereo not given) | -1.91 | 7.69 | -4.56 | 8.36 | 4.92 | 11.2 | 10.9 | 0.478 | 13.2 | -4.08 |
| COc1ccc(F)cc1C(C)NC(=O)Cn1ccc(=O)n(C)c1=O (stereo not given) | 2.28 | 13 | 2.06 | 2.05 | 5.94 | 9.82 | -0.632 | 9.8 | 21.2 | -4.5 |
| COc1cc(CNCc2ccc(NC(=O)NC(C)C)cc2)cc(OC)c1 | -1.27 | 15.6 | 5.02 | 6.9 | 10.4 | 16.1 | 33.6 | 8.82 | 30.6 | -10.7 |
| Cc1nccn1-c1cccc(C2CCCN2S(=O)(=O)c2cn(C)cn2)n1 (stereo not given) | -6.36 | 1.33 | -0.612 | -3.94 | -0.885 | -0.493 | 22.4 | 0 | -2.5 | -23.4 |
| CN1CCCn2c(nc(CNC(=O)c3ccsc3)cc2=O)C1 | -0.659 | 1.3 | -2.49 | -8.28 | 6.07 | 5.56 | -5.79 | 1.58 | 5.13 | -0.931 |
| c1cc(-c2nc(CN3CCn4c(nnc4C4CC4)C3)cs2)cs1 | 0.225 | -23.1 | -7.08 | 3.47 | -1.64 | 5.55 | 21.9 | 2.39 | 8.43 | 5.73 |
| CCC1CN(C(=O)c2ccccc2N2CCCC2)CCN1C(C)C (stereo not given) | -7.26 | 5.41 | -0.153 | -4.75 | -5.94 | 5.31 | -3.97 | 3.72 | -7.32 | -5.34 |
| Cc1nn(C)c(N(C)C)c1CNC(C)c1cccc(OC(C)C)c1 (stereo not given) | 2.06 | 5.2 | 13.8 | -0.746 | -7.58 | 4.91 | 15.4 | 3.92 | 18.8 | -11.9 |
| Cc1c(CN2CCCC(c3[nH]ncc3S(C)(=O)=O)C2)cnn1C (stereo not given) | -2.55 | 22.7 | -0.226 | 3.94 | -5.75 | 12.5 | 11.7 | 3.17 | 17.5 | -24.1 |
| CC(C)NC(=O)C1CN(C(=O)N2CCCC2)CC12CCOCC2 (stereo not given) | -1.18 | -3.9 | -4.49 | -1.27 | -4.45 | -6.62 | 5.24 | 2.63 | 2.56 | 2.05 |
| CNc1snc(C)c1C(=O)N1CCCC(n2nc(C)cc2C)C1 (stereo not given) | -9.36 | 13.3 | 16.1 | 6.02 | -3.1 | 5.68 | -7.89 | 4.74 | 15.4 | -14.8 |
